Screening data deposited in PubChem by National Center for Advancing Translational Sciences (NCATS).
Most compounds without a hit are left out; they make up all but 9% or so of the library.
HP1b chromo inh: inhibitors of HP1-beta chromodomain binding to methylated histone tails | P83916 | AlphaScreen HP1-beta / biotin-H3K9me3 peptide binding | Potency, µM (series often up to 114 µM), inactives show at the top dose activity change, negative = inhibition, most hits filed as inhibitors | 0.56% of 390,000 active | AID 540317; further: nearly all actives have a fitted effect of over 70% in size
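Compound inhibition of the preformed complex between 50 nM HP1-beta and 50 nM biotinylated H3K9me3 peptide was read by AlphaScreen. Buffer was PBS pH 7.4 with 0.01% Tween-20. Incubations ran 30 min at room temperature, with 10 ug/mL donor/acceptor beads.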
ALOX12 inh: inhibitors of human 12S-lipoxygenase ALOX12 | purified 12hLO, xylenol orange hydroperoxide absorbance | Potency, µM (titrated, usually from 108 µM), for inactives: at the highest dose activity change, negative = inhibition, actives largely listed as inhibitors | 1.1% of 580,000 active; further: on the % scale 0 is the no-effect control and ±100 the full control effect
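Purified human 12hLO (150 nM final) in 25 mM Hepes, 0.01% Triton X-100, pH 7.0 was preincubated 15 min at room temperature with compound. Then 40 uM arachidonic acid was added, 30 min. Hydroperoxide was read by Fe-XO absorbance ratio 573/405 nm.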
G9a block: blocks human histone lysine methyltransferase G9a. Q96KQ7. G9a H3K9 monomethylation, AlphaScreen, 2 h. Potency, µM (highest dose often 102 µM), inactives show at the top dose activity, negative = inhibition, hits mostly inhibitors. 8.8% of 350,000 active. AID 504332; further: on the % scale 0 is the no-effect control and ±100 the full control effect; nearly all actives have a fitted effect of over 75% in size
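Chemiluminescent proximity detection of H3K9 monomethylation, read after 10 min bead incubation in the dark. Reaction: 20 nM G9a, 500 nM biotin-H3K9 peptide, 20 uM SAM cofactor, 2 h, room temperature, following 15 min enzyme-compound preincubation.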
BAZ2B inh: inhibitors of human BAZ2B bromodomain. Q9UIF8. AlphaScreen BAZ2B-H3K14Ac peptide displacement. Potency, µM (doses to about 114 µM), inactives show at the highest dose activity change, negative = inhibition, actives largely listed as inhibitors. 4.4% of 360,000 active; further: on the % scale 0 is the no-effect control and ±100 the full control effect; nearly all actives have a fitted effect of over 60% in size
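BAZ2B 50 nM plus b-H3(5-23)K14Ac 50 nM, PBS pH 7.4/0.01% Tween-20, 30 min RT; compound added (max 110 uM), 30 min RT; streptavidin donor/Ni-chelate acceptor beads 10 ug/mL final, 20 min dark; AlphaScreen read.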
JMJD2A Tudor inh: blocks the human JMJD2A Tudor domain; O75164; AlphaScreen JMJD2A-Tudor / H3K4me3 peptide binding; Potency, µM (top dose mostly 114 µM), without a hit: at the top dose activity change, negative = inhibition, actives largely listed as inhibitors; 4.4% of 390,000 active; AID 504339; further: on the % scale 0 is the no-effect control and ±100 the full control effect; nearly all actives have a fitted effect of over 50% in size
Target sequence (O75164 whole entry, looked up, the tested form may be a part): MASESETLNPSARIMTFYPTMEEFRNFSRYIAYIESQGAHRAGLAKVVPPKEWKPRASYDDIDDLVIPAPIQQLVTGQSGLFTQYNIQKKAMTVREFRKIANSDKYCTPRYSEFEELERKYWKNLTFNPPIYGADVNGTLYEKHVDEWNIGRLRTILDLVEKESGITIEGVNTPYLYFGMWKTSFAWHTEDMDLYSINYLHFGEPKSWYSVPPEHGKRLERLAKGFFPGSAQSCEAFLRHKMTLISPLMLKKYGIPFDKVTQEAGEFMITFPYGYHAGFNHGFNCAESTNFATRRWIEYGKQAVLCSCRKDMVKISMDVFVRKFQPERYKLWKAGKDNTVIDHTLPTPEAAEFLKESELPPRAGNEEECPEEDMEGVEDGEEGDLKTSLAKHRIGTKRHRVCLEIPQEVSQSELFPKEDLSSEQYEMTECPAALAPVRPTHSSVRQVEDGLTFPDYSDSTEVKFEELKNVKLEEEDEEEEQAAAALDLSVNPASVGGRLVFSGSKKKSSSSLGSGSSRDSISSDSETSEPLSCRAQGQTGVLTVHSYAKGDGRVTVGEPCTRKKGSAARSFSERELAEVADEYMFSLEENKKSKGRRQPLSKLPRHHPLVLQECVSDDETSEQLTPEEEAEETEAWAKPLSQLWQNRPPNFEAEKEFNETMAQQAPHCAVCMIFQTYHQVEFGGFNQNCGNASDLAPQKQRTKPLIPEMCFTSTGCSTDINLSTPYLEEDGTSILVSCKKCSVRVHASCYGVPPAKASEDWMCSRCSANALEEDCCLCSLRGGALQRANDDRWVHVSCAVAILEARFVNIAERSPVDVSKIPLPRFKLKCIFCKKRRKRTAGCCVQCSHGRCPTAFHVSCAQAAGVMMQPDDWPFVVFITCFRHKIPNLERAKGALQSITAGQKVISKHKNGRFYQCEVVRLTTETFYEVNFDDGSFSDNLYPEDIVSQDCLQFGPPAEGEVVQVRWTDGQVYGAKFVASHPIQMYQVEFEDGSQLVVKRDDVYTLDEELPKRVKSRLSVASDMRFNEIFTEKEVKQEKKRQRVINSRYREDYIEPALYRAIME
PLK1 PBD inh: inhibitors of human PLK1 polo-box domain binding. P53350. Plk1 PBD binding of FITC phosphopeptide, fluorescence polarization. Potency, µM, without a hit: max response, negative = inhibition, usual class: inhibitors. 2.8% of 360,000 active; further: series mostly up to about 57 µM; on the % scale 0 is the no-effect control and ±100 the full control effect; nearly all actives have a fitted effect of over 65% in size
* hit, by the source's call; [ ] = another dose, or the depositor's remark. The call rests on the fitted dose curve; in most records, active means well fitted curve in the direction sought with a large enough effect; inconclusive means small, poorly fitted or top-dose-only effect, or another doubt; inactive means no such curve, though single readings can be large; an effect the other way counts as inactive or inconclusive. Potency means the concentration at half of the fitted maximal effect.

Results for Cc1c(NC(=O)CSc2nc3ccccc3s2)c(=O)n(-c2ccccc2)n1C ?
HP1b chromo inh: 41%; ALOX12 inh: 14%; G9a block: 50µM*; BAZ2B inh: 7%; JMJD2A Tudor inh: -4%; PLK1 PBD inh: -10%

What do the screens show for `O=C(COc1cccc2ccccc12)Nc1ccc(Cl)cc1C(=O)O`?
HP1b chromo inh: 10%; ALOX12 inh: inconclusive; G9a block: 79µM*; BAZ2B inh: -18%; JMJD2A Tudor inh: -27%; PLK1 PBD inh: 27µM*

What do the screens show for `CCOC(=O)c1oc2ccccc2c1CN1CCN(c2ccccc2)CC1`?
HP1b chromo inh: -17%; ALOX12 inh: inconclusive; G9a block: inconclusive; BAZ2B inh: 56µM*; JMJD2A Tudor inh: 79µM*; PLK1 PBD inh: 2%

How did COc1ccc(N=C2NC(=O)/C(=C\C=C\c3ccco3)S2)cc1 do in these assays?
HP1b chromo inh: 22µM*; ALOX12 inh: inconclusive; G9a block: 7.1µM*; BAZ2B inh: 28µM*; JMJD2A Tudor inh: 20µM*; PLK1 PBD inh: 21µM*

How did O=[N+]([O-])c1cccc2c1ccc1ncccc12 do in these assays?
HP1b chromo inh: 10%; ALOX12 inh: 0%; G9a block: 12%[2.33 µM]; BAZ2B inh: -2%; JMJD2A Tudor inh: -8%; PLK1 PBD inh: 3%

How did COc1cccc(C2=Nn3c(nnc3-c3cccc(OC)c3OC)SC2)c1 do in these assays?
JMJD2A Tudor inh: -29%

What do the screens show for `COc1ccc(N2CCN(C(=O)COc3cccc4ccccc34)CC2)cc1`?
HP1b chromo inh: inconclusive; BAZ2B inh: 11µM*; JMJD2A Tudor inh: 32µM*; PLK1 PBD inh: -3%

What do the screens show for `CCOCCCn1c(=S)[nH]c2cc(C(=O)N3CCN(C)CC3)ccc2c1=O`?
HP1b chromo inh: 15%; ALOX12 inh: -18%; G9a block: inconclusive; BAZ2B inh: inconclusive; JMJD2A Tudor inh: 22µM*; PLK1 PBD inh: -12%

What do the screens show for `Cc1nnc(N2CCCC(C(=O)Nc3ccccc3C(F)(F)F)C2)c2nn(-c3ccccc3)c(C)c12` (configuration not stated)?
HP1b chromo inh: 51%; ALOX12 inh: -55%; G9a block: inconclusive; BAZ2B inh: -28%; JMJD2A Tudor inh: -16%

What do the screens show for `O=C(NCCc1ccccc1)N1c2ccccc2Sc2ccccc21`?
HP1b chromo inh: inconclusive; ALOX12 inh: 0%; G9a block: 79%; BAZ2B inh: 8%; JMJD2A Tudor inh: inconclusive; PLK1 PBD inh: 24µM*

Results for O=C(NC(=S)N1CCCCC1c1cccnc1)c1ccc(Br)cc1 (configuration not stated) ?
HP1b chromo inh: 35%; ALOX12 inh: inconclusive; G9a block: 22µM*; BAZ2B inh: -4%[57.1 µM]; JMJD2A Tudor inh: 0%; PLK1 PBD inh: inconclusive

How did COc1ccc(CNC(=O)C(C)N(C)Cc2cccc(F)c2)cc1 (configuration not stated) do in these assays?
HP1b chromo inh: 84%; ALOX12 inh: inactive; G9a block: -12%; BAZ2B inh: 5%; JMJD2A Tudor inh: 4%; PLK1 PBD inh: 1%

How did O=C(CNC(=O)c1[nH]cnc1C(=O)NC(c1ccccc1)c1ccccc1)OCc1ccccc1 do in these assays?
HP1b chromo inh: -3%; ALOX12 inh: 21%; BAZ2B inh: 6%; JMJD2A Tudor inh: inconclusive; PLK1 PBD inh: 24µM*

What do the screens show for `COC(=O)c1sc(-c2ccccc2)cc1NC(C)=O`?
HP1b chromo inh: 65%; ALOX12 inh: -9%; G9a block: 71%; BAZ2B inh: 33%; JMJD2A Tudor inh: 11%; PLK1 PBD inh: -3%

What do the screens show for `CCOC(=O)C(CC)Sc1ccc2nnc(-c3cccnc3)n2n1` (configuration not stated)?
HP1b chromo inh: 48%; ALOX12 inh: 0%; G9a block: inconclusive; BAZ2B inh: -10%; JMJD2A Tudor inh: -21%; PLK1 PBD inh: -5%

Results for COCC(=O)NCC12CCC=C1N(C)C(=O)CC2 (configuration not stated) ?
ALOX12 inh: 32%

Results for COC(=O)/C(C#N)=C/c1c(N2CCCCCC2)nc2c(C)cccn2c1=O ?
HP1b chromo inh: -1%; ALOX12 inh: 5%; G9a block: 36%; BAZ2B inh: 23%; JMJD2A Tudor inh: -33%; PLK1 PBD inh: -9%

What do the screens show for `COC(=O)C(NNc1ccccc1)(NC(=O)c1cccc(F)c1)C(F)(F)F` (configuration not stated)?
HP1b chromo inh: 35%; ALOX12 inh: 8%; G9a block: 2.2µM*; BAZ2B inh: inconclusive; JMJD2A Tudor inh: -11%; PLK1 PBD inh: -8%

How did N#Cc1ccc(C(=O)N2CCCC(n3cc(-c4nc(C5CC5)no4)nn3)C2)cc1 (configuration not stated) do in these assays?
ALOX12 inh: 0%

How did COc1ccc(/C=N/NC(=O)c2nn(-c3ccc(Cl)cc3)c(=O)c3c(N)scc23)cc1 do in these assays?
HP1b chromo inh: -15%; ALOX12 inh: 7.9µM*; G9a block: inconclusive; BAZ2B inh: -32%; JMJD2A Tudor inh: -26%; PLK1 PBD inh: -18%

What do the screens show for `CSCC[C@H](NC(=O)Cc1c(C)c2cc3c4c(oc3cc2oc1=O)CCCC4)C(=O)O`?
HP1b chromo inh: 32%; ALOX12 inh: -4%; G9a block: 45µM*; BAZ2B inh: -10%; JMJD2A Tudor inh: -19%; PLK1 PBD inh: -23%

What do the screens show for `CCN(CC)CCCNC(=O)c1csc(Nc2cccc3ccccc23)n1`?
HP1b chromo inh: 26%; ALOX12 inh: 8%; BAZ2B inh: inconclusive; JMJD2A Tudor inh: -27%; PLK1 PBD inh: -4%

How did Cc1noc(C)c1[S+](=O)([O-])N1CCC12Cc1ccccc1NC2=O (configuration not stated) do in these assays?
ALOX12 inh: -9%

Results for c1coc(CNC2C3CC4CC(C3)CC2C4)c1 (configuration not stated) ?
HP1b chromo inh: 11%; ALOX12 inh: -19%; G9a block: -49%; BAZ2B inh: -15%; JMJD2A Tudor inh: -13%; PLK1 PBD inh: -2%

What do the screens show for `O=C(CSc1nc2cc(Cl)c(Cl)cc2[nH]1)c1ccc2c(c1)OCO2`?
HP1b chromo inh: 26%; ALOX12 inh: inconclusive; G9a block: 11µM*; BAZ2B inh: 13%; JMJD2A Tudor inh: -7%; PLK1 PBD inh: inconclusive

What do the screens show for `O=C(CC1C(=O)NCCN1Cc1ccccc1C(F)(F)F)NCCN1CCOCC1` (configuration not stated)?
HP1b chromo inh: 25%; ALOX12 inh: 7%; G9a block: 45µM*; BAZ2B inh: -36%; JMJD2A Tudor inh: -10%; PLK1 PBD inh: -9%

How did Cc1ccc(S(=O)(=O)c2nc(NCc3ccc4c(c3)OCO4)sc2Cl)cc1 do in these assays?
HP1b chromo inh: 5%; ALOX12 inh: inconclusive; G9a block: 32µM*; BAZ2B inh: -1%; JMJD2A Tudor inh: -30%; PLK1 PBD inh: 1%
